Activity calls are given as the source filed them.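 Rule for the calls: active = IC50 of 75 µM or lower for blocking USP2 cleavage of diubiquitin, judged on gels; inconclusive = IC50 above 75 µM but below 100 µM; inactive = IC50 of 100 µM or more.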

Ubiquitin carboxyl-terminal hydrolase 2 (Homo sapiens), sequence (O75604 whole entry, looked up): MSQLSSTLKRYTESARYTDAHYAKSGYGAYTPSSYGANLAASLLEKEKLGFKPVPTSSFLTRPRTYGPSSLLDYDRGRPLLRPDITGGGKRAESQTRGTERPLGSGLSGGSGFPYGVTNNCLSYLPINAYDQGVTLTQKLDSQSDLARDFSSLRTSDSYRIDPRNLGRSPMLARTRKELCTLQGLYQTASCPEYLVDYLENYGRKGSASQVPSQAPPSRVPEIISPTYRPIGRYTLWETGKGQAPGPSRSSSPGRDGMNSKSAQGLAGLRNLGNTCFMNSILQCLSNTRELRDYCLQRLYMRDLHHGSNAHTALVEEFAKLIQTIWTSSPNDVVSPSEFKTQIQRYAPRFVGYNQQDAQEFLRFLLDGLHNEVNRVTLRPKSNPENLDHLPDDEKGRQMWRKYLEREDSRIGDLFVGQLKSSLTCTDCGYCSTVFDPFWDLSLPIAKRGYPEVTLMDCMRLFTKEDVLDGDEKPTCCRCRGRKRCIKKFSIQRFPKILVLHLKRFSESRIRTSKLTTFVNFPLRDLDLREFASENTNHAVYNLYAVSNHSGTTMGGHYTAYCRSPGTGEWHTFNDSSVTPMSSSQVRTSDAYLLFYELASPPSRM

The assay concerns the target Ubiquitin carboxyl-terminal hydrolase 2 (Homo sapiens) (UniProt O75604). Nature of the assay: Inhibitors of USP1/UAF1: Hit Validation in USP2 Diubiquiting Gel Assay. The conditions noted are these: USP2 K63-diubiquitin cleavage, SDS-PAGE gel densitometry. The source says: Deubiquitinating enzymes (DUBs) are a class of enzymes that can cleave isopeptide bond formed between the C-terminal carboxylate of ubiquitin and a lysine side-chain amino group on the target protein. Among them, ubiquitin specific proteases (USPs) constitute the largest DUB family. Human USPs are emerging as promising targets for pharmacological intervention because of their connection to a number of human diseases, including prostate, colon and breast cancer (1, 2), pediatric acute lymphoblastic leukemia (3), and familial cylindromatosis (4). The advantage of inhibiting USPs lies in the potential specificity of therapeutic intervention that can lead to better efficacy and reduce nonspecific side effects. In a collaboration between the University of Delaware and the NIH Chemical Genomics Center, a high-throughput screen assay was developed to screen for USP1/UAF1 inhibitors. This miniaturized assay has a fluorescent read-out and is used to screen the NIH Molecular Libraries Small Molecule Repository (MLSMR) in order to identify a small molecule that inhibits USP1. Follow-up assays have also been developed to further test the hits from the primary screen. This assay validates the hits identified from the primary screen using a USP2 diubiquiting gel assay. NIH Chemical Genomics Center [NCGC] NIH Molecular Libraries Probe Centers Network [MLPCN] MLPCN Grant: DA030552 Assay Submitter (PI): Zhihao Zhuang, University of Delaware 1. Priolo, C., et al. (2006) The isopeptidase USP2a protects human prostate cancer from apoptosis. Cancer Res 66, 8625-8632 2. Popov, N., et al. (2007) The ubiquitin-specific protease USP28 is required for MYC stability. Nat Cell Biol 9, 765-774 3. […]
The inhibition assay contains 20 nM USP2, 2 microM K63 linked diubiquitin, and inhibitors at varied concentrations (0.08 microM - 114 microM). […] The intensity of the individual diubiquitin and monoubiquitin band was quantified using Quantity One 4.3.1 (Biorad, Hercules, CA). The percentage of the conversion was determined and used to calculate the reaction rate. […]
With `Cc1cccc(CNc2ccnc(-c3ccccc3C(F)(F)F)n2)c1`, the result was inactive.
Under `Cc1ccccc1-c1nc(NCc2cccs2)c2ccccc2n1` stands “inactive”; under `FC(F)(F)c1ccccc1-c1nc(NCc2cccs2)c2ccccc2n1`, “inactive”.

Values taken from PubChem BioAssay AID624345 (National Center for Advancing Translational Sciences (NCATS), 2012).
